Test results from PubChem BioAssay AID504848 (National Center for Advancing Translational Sciences (NCATS), 2011).
Hit rate of the full screen: of about 2,300 compounds, about 1,400 (61%) were called active. Roughly 29% stayed inconclusive and do not appear here. The call rests on the fitted dose curve; in most records, active means well fitted inhibition curve with a large enough effect; inconclusive means small, poorly fitted or top-dose-only effect, or effect the other way; inactive means no such curve, though single readings can be large or run the other way. The set was probably picked from earlier hits. Some of the results follow. Square brackets hold non-standard residues; d marks the D form. Peptide text beside a SMILES is read from it. * marks the point of attachment. ξ: configuration not given here. ξF = NC(Cc1ccccc1)C(=O)O; Cbz = O=C(OCc1ccccc1)*

Assay: Confirmation screen for delayed death inhibitors of the malarial parasite plastid, 96 hour incubation; further: nearly all actives have a fitted effect of over 60% in size
Conditions: P. falciparum luciferase growth in erythrocytes; series mostly up to 28.7 µM
In short: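 Two-generation (96 h, 37 C) exposure of P. falciparum carrying an integrated firefly luciferase reporter in erythrocytes, 0.1% parasitemia and 2% hematocrit final, Albumax-supplemented RPMI. Luminescence decrease measures growth inhibition.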
Potency means the concentration at half of the fitted maximal effect.

Compound | Potency
O=[N+]([O-])c1cccc(/C=C/c2nc[nH]c2[N+](=O)[O-])c1 | 3.98 µM (active)
Cc1cc(NC(=O)CN2C(=O)NC(c3ccccc3)(c3ccc(C)c(C)c3)C2=O)no1 (centres undefined) | 11.2 µM (active)
Cc1c(C(c2ccc(Br)cc2)c2c(C)n(C)n(-c3ccccc3)c2=O)c(=O)n(-c2ccccc2)n1C | 11.2 µM (active)
COc1cccc(F)c1C(C[N+](=O)[O-])c1c(N)n(C)c(=O)n(C)c1=O (centres undefined) | 3.98 µM (active)
C=CCN(c1ccccc1)S(=O)(=O)c1cccc(C(=O)N2CC(C)CC(C)C2)c1 (centres undefined) | 12.6 µM (active)
CCOC(=O)c1c(NC(=O)CSc2ccccc2C(=O)O)sc(C)c1C | inactive
CCN(CC)CCC[C@H](C)Nc1ccnc2cc(Cl)ccc12 | 0.501 µM (active)
CCOc1ccc(/C=C/C(=O)NCCc2ccc(OC)c(OC)c2)cc1 | 15.8 µM (active)
CC1=CC(C)(C)N2C(=O)C3(NCCc4c3[nH]c3ccccc43)c3cc(C)cc1c32 (centres undefined) | 11.2 µM (active)
COC(=O)C1=C(C)NC2=C(C(=O)CC(c3cccs3)C2)C1c1ccsc1 (centres undefined) | 12.6 µM (active)
O=C(N/N=C/C(Cl)=C\c1ccccc1)c1cccs1 | 4.47 µM (active)
N#CCc1nc(C(c2ccccc2)c2ccccc2)no1 | 7.08 µM (active)
NC(=O)CSc1nc2c(sc3ccccc32)c(=O)n1CCCN1CCOCC1 | 3.16 µM (active)
CC1CCN(C(=O)Cn2cc(C(=O)c3ccco3)c3ccccc32)CC1 | 14.1 µM (active)
COc1ccc(C(=O)NC2CC2)cc1OC1CCN(Cc2ccccc2)CC1 | 14.1 µM (active)
CCc1ccc(/C=C2\SC(=S)N(CCCC(=O)Nc3ccccc3C(=O)O)C2=O)cc1 | 15.8 µM (active)
Cc1ccc(S(=O)(=O)C2(C(=O)N3CCCCCC3)CC2)cc1 | inactive
CCC1CCCCN1CCCNC(=O)c1ccc(CS(=O)(=O)c2ccc(Br)cc2)o1 (centres undefined) | 5.01 µM (active)
O=C(NC1CC1)C1=C[C@@H](C2CCCCC2)C[C@@H](OCc2ccc(CO)cc2)O1 | 10 µM (active)
CC(C)C1C(=O)CC(c2ccccc2)NC1c1ccccc1 (centres undefined) | 15.8 µM (active)
Cc1ccc(-n2ncc3c(SCc4ccccn4)ncnc32)c(C)c1 | 14.1 µM (active)
COc1cc(C(C)=O)ccc1OCC(O)CN1CCN(c2cc(C)cc(C)c2)CC1 (centres undefined) | 14.1 µM (active)
CCOc1ccc2c(c1)sc(N)[n+]2Cc1cc(C)cc2cccnc12 | 3.98 µM (active)

Compound | Potency
O=C(COc1ccccc1)N1c2ccccc2Sc2ccccc21 | 11.2 µM (active)
COc1cc(Cn2nnc3ccccc32)ccc1O | 11.2 µM (active)
O=C(/C=C/c1ccncc1)c1ccc(NC(=O)c2ccccc2F)cc1 | 12.6 µM (active)
Cc1c(NC(=O)c2ccc(Cl)c(S(=O)(=O)N3CCCCC3)c2)c(=O)n(-c2ccccc2)n1C | 10 µM (active)
COc1ccc(C2CC(c3cccs3)=NN2C(=O)CSc2nnc(N)s2)cc1OC (centres undefined) | 11.2 µM (active)
Cc1noc(C)c1C(=O)Nc1nc(-c2ccc(F)cc2)cs1 | inactive
CO[C@@H]1[C@@H](OC2OC(C)C(OC3CC(C)(O)C(OC(=O)CC(C)C)C(C)O3)C(N(C)C)C2O)[C@@H](CC=O)C[C@@H](C)C(=O)/C=C\C2O[C@H]2C[C@@H](C)OC(=O)C[C@H]1OC(C)=O (some centres undefined) | 1.78 µM (active)
O=C(c1ccccc1)c1nn(-c2ccc(Cl)cc2)c(=O)cc1C(F)(F)F | 12.6 µM (active)
Clc1ccc2nc(-c3ccccn3)c(Nc3ccc4c(c3)OCO4)n2c1 | 10 µM (active)
O=S(=O)(c1ccc(F)cc1)N1CCN(c2nc(-c3ccc(F)cc3)cs2)CC1 | 11.2 µM (active)
O=C(NC1CCCCC1)N1CCN(c2ccc([N+](=O)[O-])cc2)CC1 | 12.6 µM (active)
COCCCNC(=O)c1cc2cc3cc(OC)ccc3nc2o1 | 2.24 µM (active)
CCO[C@H]1OC(C(=O)N2CCN(Cc3ccc4c(c3)OCO4)CC2)=C[C@@H](c2ccc(C(F)(F)F)cc2)[C@@H]1CCCO | 2 µM (active)
O=C(C[C@H]1C(=O)N(Cc2ccccc2)C[C@@H]1Cc1ccccc1)Nc1ccccc1 | 11.2 µM (active)
COc1cccc(S(=O)(=O)NCc2ccc(C(=O)NCc3ccccn3)cc2)c1 | inactive
Cc1c(CN2CCC(CO)(CCOc3ccccc3)CC2)[nH]c2ccc(Cl)cc12 | 5.62 µM (active)
C=CCN=c1scc(-c2ccc(F)cc2)n1/N=C/c1ccccn1 | 3.98 µM (active)
O=C(NC1CCCCC1)C1CCN(c2nnnn2-c2ccccc2)CC1 | 14.1 µM (active)
CCOC(=O)C1=C(NC(=S)NC(=O)c2ccccc2)c2ccccc2CC1(C)CC (centres undefined) | 11.2 µM (active)
Cc1ccc2c(CN(C)Cc3cccc(F)c3)cc(=O)oc2c1C | 12.6 µM (active)
CCc1nc(SCC(=O)Nc2ccc(N(C)C)cc2)n[nH]1 | 2.82 µM (active)
CC(C)C(=O)NCCSc1c[nH]c2ccccc12 | 3.98 µM (active)
OC(c1cc(C(F)(F)F)nc2c(Cl)cc(Cl)cc12)C1CCCCN1 (centres undefined) | 0.0224 µM (active)

Compound | Potency
CC(C)(C)c1ccc(C(O)CCCN2CCC(C(O)(c3ccccc3)c3ccccc3)CC2)cc1 (centres undefined) | 11.2 µM (active)
CSCCn1c(C(C)(C)C)cc(C(=O)O)c1C | inactive
O=c1[nH]c(C(F)(F)F)nc2ccc3ccccc3c12 | inactive
O=C(CCN1C(=O)/C(=C\c2ccc(F)cc2)SC1=S)Nc1ccccc1 | inactive
O=C(NC1CCCC1)C(c1ccncc1)N(Cc1ccco1)C(=O)c1ccc(-c2ccccc2)[nH]1 (centres undefined) | 7.94 µM (active)
CCNc1ccc(Br)cc(C(=O)/C=C/c2c(Cl)cccc2Cl)c1=O | 7.08 µM (active)
Cn1c(=O)[nH]c(=O)c2c1nc(NCc1ccccc1)n2Cc1ccc(F)cc1 | 3.55 µM (active)
O=C(/C=C/c1ccccc1Cl)c1ccccc(=O)c1O | 6.31 µM (active)
O=C(CCl)NCCN1C(=O)S/C(=C\c2cccnc2)C1=O | 5.01 µM (active)
CCn1c(=O)cc(C(=O)OC)sc1=Nc1ccc(F)c(F)c1 | inactive
O=C(Nc1nnc(SCc2ccc(F)cc2)s1)c1ccccn1 | 2.82 µM (active)
CN(C)S(=O)(=O)c1ccc(Cl)c(NC(=O)CN2C(=O)NC(C)(C3CC3)C2=O)c1 (centres undefined) | 12.6 µM (active)
S=c1[nH]nc(-c2ccccn2)n1/N=C/c1ccc(-c2ccccc2Br)o1 | inactive
CC[C@@H]1CC=C[C@H]2[C@H]1C(=O)N(Cc1ccccc1)[C@H]2c1ccoc1 | 7.08 µM (active)
O=C(Cn1c(=O)sc2ccccc21)Nc1nc2c(s1)CCCC2 | inactive
S=c1[nH]nc(-c2ccccc2)n1/N=C/c1ccc(-c2ccccc2Cl)o1 | inactive
OC(CN1C2=NCCN2c2ccccc21)c1ccc2c(c1)OCO2 (centres undefined) | 2.51 µM (active)
N#Cc1c(N2C(=O)Nc3ccccc3N2O)sc2c1CCCCCC2 | 14.1 µM (active)
COc1ccc(-c2csc(N3CCN(C(=O)c4ccco4)CC3)n2)cc1 | 12.6 µM (active)
CN(CCCN1CCOCC1)C(=O)c1ccc2nc(Cc3cccc(Cl)c3)oc2c1 | 11.2 µM (active)
COc1ccccc1OCC(=O)Nc1nc2c(s1)CCCC2 | inactive
O=C(CSc1nnc(COc2ccccc2)n1-c1ccccc1)c1cccs1 | 11.2 µM (active)
Cc1[nH]c(C)c(C(=O)/C=C/c2ccc([N+](=O)[O-])cc2)c1C | 7.94 µM (active)

Compound | Potency
Cc1cccc(N2CCN(C3=NC(=O)C(Cc4ccccc4)S3)CC2)c1 (centres undefined) | 1.58 µM (active)
CC(C)C[C@H](NC(=O)c1[nH]cnc1C(=O)N[C@@H](Cc1ccccc1)C(=O)OC(C)(C)C)C(=O)OC(C)(C)C | 6.31 µM (active)
O=C(O)CCNS(=O)(=O)c1cccc(Br)c1 | inactive
C#CCOCCOCCOCCNc1nc(N2CCN(C(=O)Cn3cc(CCCCN)nn3)CC2)nc(N2CCN(C(=O)[C@H](C)n3cc(CCCN=C(N)N)nn3)CC2)n1 | 1 µM (active)
O=C(c1ccc(Br)o1)N1CCN(c2ccc3nnc(-c4ccccc4)n3n2)CC1 | 7.94 µM (active)
CC(C)(C)OC(=O)[C@H](Cc1ccccc1)NC(=O)c1nc[nH]c1C(=O)N1CCN(C(=O)OC(C)(C)C)CC1 | 12.6 µM (active)
Fc1cc2nc(-c3ccncc3)[nH]c2cc1F | 3.16 µM (active)
O=C(N[C@@H](Cc1ccccc1)C(=O)CCl)OCc1ccccc1 | inactive
NC(=S)Nn1c(-c2ccccc2)nc2ccccc2c1=O | inactive
COc1ccc(CN2CCN(C(=O)CCC(=O)Nc3nnc(C4CCCCC4)s3)CC2)cc1F | 10 µM (active)
COc1ccc(CSC2=NCCN2)cc1Br | 12.6 µM (active)
CCOC(=O)CNC(=O)C(Cc1ccccc1)NC(=O)OCc1ccccc1 (centres undefined) (Cbz-[ξF]-Gly-OEt) | inactive
COc1cc(-c2ccc(Nc3ccccc3C(=O)O)c(OC)c2)ccc1Nc1ccccc1C(=O)O | 10 µM (active)
CCc1c(C(=O)NC2CCCc3ccccc32)[nH]c(C)c1C(C)=O (centres undefined) | inactive
COc1ccc(N2CCN(C3CCCN(Cc4ccc(F)cc4)C3)CC2)cc1 (centres undefined) | 14.1 µM (active)
CC(c1ccco1)N(C(=O)c1cc(Cl)cc(Cl)c1)c1ccccn1 (centres undefined) | 12.6 µM (active)
COc1ccccc1C(=O)Nc1ccc2nc3n(c(=O)c2c1)CCCC3 | 3.55 µM (active)
Nc1ccccc1SSc1ccccc1N | 7.94 µM (active)
CC1C/C(=C/c2ccncc2)C(=O)/C(=C/c2ccncc2)C1 (centres undefined) | 3.55 µM (active)
CC(=O)O[C@@]12CO[C@@H]1C[C@H](O)[C@@]1(C)C(=O)[C@H](O)C3=C(C)[C@@H](OC(=O)C(O)[C@@H](NC(=O)OC(C)(C)C)c4ccccc4)C[C@@](O)([C@@H](OC(=O)c4ccccc4)[C@H]21)C3(C)C (some centres undefined) | 0.141 µM (active)
